# Hits are enriched below; roughly 4.6% of the tested compounds scored in any of these assays.
# NTMT1 inh = Primary qHTS for Inhibitors of N-terminal methyltransferase 1 (NTMT1): MTaseGlo Assay. N-terminal Xaa-Pro-Lys N-methyltransferase 1 (Homo sapiens), Q9BV86. NTMT1 MTase-Glo SAH luminescence, purified enzyme. Potency, µM (top dose mostly 114 µM), actives largely listed as inhibitors. 2.5% of 59,000 active; note: nearly all actives have a fitted effect of over 65% in size
# HTT prom inh = Primary qHTS for Identification of Small Molecule Inhibitors of Huntingtin Promoter Activity; 0.93% of 48,000 active; Potency, µM (series often up to 57.5 µM), actives largely listed as inhibitors; HEK293 HTT promoter firefly luciferase reporter, 24 h; AID 1508623, 2021; note: nearly all actives have a fitted effect of over 50% in size
#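 Firefly luciferase readout (Dual-Glo, 10 min RT) after 24 h, 37 °C compound exposure (final up to 57.5 uM) of HEK293 reporter cells cultured 24 h beforehand; PTC124 at 50 uM final as control inhibitor; activity scaled vehicle 0%, zero RLU -100%.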
# DRV1 agonist = qHTS for Agonists of Human Resolvin D1 Receptor DRV1. Probable G-protein coupled receptor 32 (Homo sapiens), O75388. CHO-K1 GPR32 beta-arrestin PathHunter luminescence, 90 min; zero percent set by DMSO-only wells. activation, % at 76.9 µM. 2.5% of 48,000 active;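 active = activation of at least 60% and not above a set upper limit, about 1 call in 100 departs from these limits; inconclusive = activation of 40% to 60%, or above that upper limit; inactive = activation under 40%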
# Target sequence (O75388 whole entry, looked up): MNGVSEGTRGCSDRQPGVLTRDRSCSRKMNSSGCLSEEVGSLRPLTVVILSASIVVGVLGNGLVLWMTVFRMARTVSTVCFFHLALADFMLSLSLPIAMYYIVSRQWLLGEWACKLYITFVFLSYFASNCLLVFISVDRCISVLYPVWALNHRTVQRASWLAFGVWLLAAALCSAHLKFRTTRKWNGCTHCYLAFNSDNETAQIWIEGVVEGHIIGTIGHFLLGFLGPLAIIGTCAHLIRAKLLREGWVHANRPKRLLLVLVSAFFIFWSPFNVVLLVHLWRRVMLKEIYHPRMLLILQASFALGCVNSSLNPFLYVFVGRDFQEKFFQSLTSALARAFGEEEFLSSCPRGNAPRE
#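 Readings come from a cell-based beta-arrestin complementation format: CHO-K1 GPR32 stable cells (2,500/well) treated 90 min with compounds, then beta-Gal substrate added for 1 h before chemiluminescence imaging.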
# HTT-AS act = Primary qHTS for Identification of Small Molecule Activators of Huntingtin-Antisense Promoter Activity; HEK293 HTT-AS promoter firefly luciferase reporter, 24 h; response scale: percent change from vehicle, -100% = no light; Potency, µM (titrated, usually from 57.5 µM), most hits filed as activators; 0.24% of 48,000 active; note: nearly all actives have a fitted effect of over 55% in size
#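 HEK293 cells carrying firefly luciferase reporters were seeded at 2,500 per well in Opti-MEM and cultured for 24 h. They were then treated with compounds at up to 57.5 uM final for 24 h at 37 degrees C before Dual-Glo luminescence readout.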
# Hits are given with their value; n = inactive; u = inconclusive; x = not tested or not shown; ! = not active in a repeat; [ ] = remark or other dose. Unless noted, calls come from the whole dose curve; as a rule, active = well fitted curve in the direction sought with a large enough effect; inconclusive = small, poorly fitted or top-dose-only effect, or another doubt; inactive = no such curve, though single readings can be large; an effect the other way counts as inactive or inconclusive.
SMILES,NTMT1 inh,HTT prom inh,DRV1 agonist,HTT-AS act
CCOc1ccc(CCNC(=O)c2cc3ccncc3n2Cc2cccc(C)c2)cc1OCC,n,x,x,x
C[C@]12CCC(=O)C=C1CC[C@@H]1[C@H]3CC[C@](C)(O)[C@@]3(C)CC[C@@H]12,u,u,106.4,n
CC(N)Cc1c[nH]c2ccccc12 (stereo not drawn),n,x,x,x
C[C@]12Cc3nonc3C[C@@H]1CC[C@@H]1[C@@H]2CC[C@@]2(C)[C@H]1CC[C@]2(C)O,n,n,65,n
COc1ccc(NC(=O)CCc2nc(C3=CCN(Cc4cccc(Cl)c4)CC3)no2)c(OC)c1,n,u,n,n
CCc1ccc(-n2nc(C)c3c2NC(=O)CSC3c2ccc(OC)cc2OC)cc1 (stereo not drawn),n,22.4µM,n,n
CC1=C(O)C(=O)C=C2C1=CC=C1[C@@]2(C)CC[C@@]2(C)[C@@H]3C[C@](C)(C(=O)O)CC[C@]3(C)CC[C@]12C,16µM!,u,x,n
CCC(COC(=O)c1cc(OC)c(OC)c(OC)c1)(c1ccccc1)N(C)C (stereo not drawn),n,n,97.2,n
C[C@]12CC[C@H]3[C@@H](CCC4=CC(=O)CC[C@@H]43)[C@@H]1CC[C@@H]2OC(=O)CCc1ccco1,25.1µM,n,118.6,n
Nc1c(C(=O)Nc2ccc(Cl)cc2)sc2nc3c(cc12)N1CCC3CC1,u,u,76.8,n
CC(C)[N+](C)(CCC(C(N)=O)(c1ccccc1)c1ccccc1)C(C)C,40µM,n,n,n
CC[n+]1c(-c2ccccc2)c2cc(N)ccc2c2ccc(N)cc21,28.2µM,n,n,n
C[C@]12CCC(=O)C=C1CC[C@@H]1[C@@H]2CC[C@]2(C)C(=O)CC[C@@H]12,n,n,n,n
CCOC(C(=O)OCCN(C)C)(c1ccccc1)c1ccccc1,n,n,n,n
C=C(C)[C@@H]1CCC(C)=C[C@H]1c1c(O)cc(CCCCC)cc1O,n,x,x,x
C/C=C(\C)C(=O)OC1C2C3(C)CCC(OC4CC(OC)C(OC5OC(C)C(O)C(OC)C5O)C(C)O4)CC3CCC23OC32CCC(C(C)=O)C2(C)C1OC(=O)/C(C)=C/C (stereo not drawn),n[12.6 µM],x,x,x
C[N+](C)(C)CCOC(=O)C(O)(c1ccccc1)c1ccccc1,15.8µM,n,n,n
COC1=CC(C)=C[C@@H](C)[C@@H](O)[C@@H](C)CC(C)=CC=C[C@H](OC)[C@H]([C@@H](C)[C@@H](O)[C@H](C)[C@@]2(O)C[C@@H](O)[C@H](C)[C@@H](C(C)C)O2)OC1=O,u,u,x,n
CCOc1ccc(CCNC(=O)c2cc3cccnc3n2Cc2cccc(C)n2)cc1OCC,n,x,x,x
COC(=O)CC1CC2(C(=O)c3c(O)cccc3C2(O)C(=O)OC)C(C)O1 (stereo not drawn),n,x,x,x
C[C@]12CC[C@@H]3[C@@H](CCC4=CC(=O)CC[C@@H]43)[C@@H]1CC[C@@H]2OC(=O)CCc1ccccc1,n,n,x,n
O=C(Nc1ccc(OC(F)(F)F)cc1)c1cccn(Cc2ccccc2Cl)c1=O,n,u,n,n
Nc1ccc(N=Nc2ccccc2)cc1,126µM,u,n,n
CN(C)[C@@H]1C(=O)C(C(N)=O)=C(O)[C@@]2(O)C(=O)C3=C(O)c4c(O)cccc4[C@@](C)(O)[C@H]3[C@H](O)[C@@H]12,79.4µM,n,x,n
Cc1cccc(NC(=O)NC2N=C(c3ccccc3)c3ccccc3N(CC(=O)c3ccccc3C)C2=O)c1 (stereo not drawn),n,x,x,x
SMILES,NTMT1 inh,HTT prom inh,DRV1 agonist,HTT-AS act
COc1ccc(NC(=O)CCc2nc(C3=CCN(Cc4cccc(Cl)c4)CC3)no2)cc1OC,u,u,93.8,n
C[C@]12CC[C@H](O)CC1=CC[C@@H]1[C@@H]2CC[C@]2(C)C(=O)CC[C@@H]12,n,n,72.8,n
FC(F)(F)c1cccc(C2=CCN(CCc3ccc4ccccc4c3)CC2)c1,n,n,99.8,n
OCCCCC#Cc1cncc(OC[C@@H]2CCN2)c1,n,x,x,x
C[N+](C)(C)CCOC(=O)CBr,x,x,n,x
NCCc1cc(O)c(O)cc1O,28.2µM,n,n,n
CN1C[C@@H]2CN(c3ccc(-c4ccccc4)nn3)C[C@@H]2C1,n,x,x,x
C[C@]12CC[C@@H](O)C[C@H]1CC[C@@H]1[C@@H]2CC[C@]2(C)C(=O)CC[C@@H]12,n,x,x,x

# Screens: PubChem BioAssay, National Center for Advancing Translational Sciences (NCATS)
